From PubChem BioAssay (NCATS)
Records with an inconclusive call do not appear. Calls of active or inactive are those of the source. Calls follow the shape of the dose curve; as a rule, active = well fitted curve in the direction sought with a large enough effect; inconclusive = small, poorly fitted or top-dose-only effect, or another doubt; inactive = no such curve, though single readings can be large; an effect the other way counts as inactive or inconclusive.

What was measured:
[1] = qHTS of pediatric cancer cell lines to identify multiple opportunities for drug repurposing: Primary screen for Rh41 cells (AID 1347108); also: potency is read from the fitted curve at half-maximal effect; nearly all actives have a fitted effect of over 70% in size
Outline: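 ATP-based luminescence (CellTiter-Glo) quantifies viability after a 48-hour exposure. Compounds are dosed across 8 or 11 final concentrations; DMSO and 2.3 µM bortezomib serve as controls.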

[2] = qHTS of pediatric cancer cell lines to identify multiple opportunities for drug repurposing: Primary screen for control Hh wild type fibroblast cells (AID 1347106);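 also: series mostly up to about 46 µM; a drop in luminescence marks cytotoxicity and a rise apparent proliferation; nearly all actives have a fitted effect of over 55% in size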
Outline: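 Cells (500-1,000/well) in growth media were settled 5 h at 37 degrees C, then given compounds for 48 h. Viability was read as CellTiter-Glo luminescence. Primary runs used MIPE at 11 points (0.78 nM-46 µM) and NPC at 8 points (0.59 nM-46 µM); follow-ups used 11 points.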

[3] = qHTS of pediatric cancer cell lines to identify multiple opportunities for drug repurposing: Confirmatory screen for NB1643 cells (AID 1347109); also: nearly all actives have a fitted effect of over 45% in size; also: potency is read from the fitted curve at half-maximal effect
Outline: (§1)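 Viability after 48 h compound treatment at 37C, 500-1,000 cells/well, read as ATP luminescence with CellTiter-Glo. Primary screens used 11-point (MIPE, 0.78 nM-46 µM) or 8-point (NPC, 0.59 nM-46 µM) final concentrations; follow-up screens used 11-point dilutions.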

[4] = qHTS of pediatric cancer cell lines to identify multiple opportunities for drug repurposing: Confirmatory screen for A673 cells (AID 1347110); also: nearly all actives have a fitted effect of over 65% in size; also: potency is read from the fitted curve at half-maximal effect
Outline: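 Concentration-response curves came straight from titrations: 11 points (0.78 nM to 46 µM) for MIPE and several concentrations (0.59 nM to 46 µM) for NPC in primary, 11 points in follow-up. Readout: ATP luminescence at 48 h.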

[5] = qHTS of pediatric cancer cell lines to identify multiple opportunities for drug repurposing: Confirmatory screen for SK-N-MC cells (AID 1347111);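 also: cells exposed to compound for 48 h before the readout; nearly all actives have a fitted effect of over 70% in size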; also: potency is read from the fitted curve at half-maximal effect
Outline: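 SK-N-MC cells at 500-1,000 cells/well in growth media were pre-incubated 5 h, then exposed to compounds at 11-point dilutions for 48 h at 37 degrees C, 5% CO2. Viability was read as CellTiter-Glo luminescence.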

[6] = qHTS of pediatric cancer cell lines to identify multiple opportunities for drug repurposing: Confirmatory screen for BT-12 cells (AID 1347112); also: nearly all actives have a fitted effect of over 55% in size; also: potency is read from the fitted curve at half-maximal effect
Outline: as §1

[7] = qHTS of pediatric cancer cell lines to identify multiple opportunities for drug repurposing: Confirmatory screen for LAN-5 cells (AID 1347113); also: nearly all actives have a fitted effect of over 65% in size; also: potency is read from the fitted curve at half-maximal effect
Outline: as §1

[8] = qHTS of pediatric cancer cell lines to identify multiple opportunities for drug repurposing: Confirmatory screen for DAOY cells (AID 1347114); also: nearly all actives have a fitted effect of over 65% in size; also: potency is read from the fitted curve at half-maximal effect
Outline: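 Viability measured as metabolically active cells via CellTiter-Glo luminescence following 48 hours of compound exposure, 11-point dilutions in confirmatory testing. 500-1,000 cells/well plated 5 hours before dosing; controls were DMSO and 2.3 µM bortezomib.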

Measured: Potency

CC1(C)CC(=O)c2c(C(F)(F)F)nn(-c3ccc(C(N)=O)c(NC4CCC(OC(=O)CN)CC4)c3)c2C1 (stereo unspecified)
active: [1] 372 nM

CCNC(=O)Nc1ccc2ncc(Nc3ccc(C)cc3)nc2n1
inactive: [2] | [3] | [4] | [5] | [6] | [7] | [8]

COc1ccc(C=Cc2cc(OC)c(OC)c(OC)c2)cc1O
active: [4] 18.5 nM | [5] 16.5 nM | [7] 52.2 nM | [8] 73.7 nM
inactive: [2]

CCn1nnc2c(N3CCOCC3)nc(-c3ccc(NC(=O)Nc4ccc(C(=O)N5CCN(C)CC5)cc4)cc3)nc21
active: [1] 93.5 nM | [3] 1850 nM | [4] 585 nM | [5] 657 nM | [7] 522 nM

COc1ccc(OC)c(-c2nnc3ccc(-c4ccc(OC)c(O[C@@H]5CCOC5)c4)nn23)c1
active: [1] 20900 nM | [3] 5220 nM | [4] 10400 nM | [5] 4650 nM
inactive: [6]

COC(=O)c1ccc2c(C(=Nc3ccc(N(C)C(=O)CN4CCN(C)CC4)cc3)c3ccccc3)c(O)[nH]c2c1
inactive: [6]
active: [1] 18700 nM | [3] 16500 nM | [5] 18500 nM | [7] 18500 nM | [8] 26100 nM

CCS(=O)(=O)c1cccc(-c2cc(C(=O)NC3CCN(C)CC3)c(C)c3[nH]c4ncc(C)cc4c23)c1
active: [1] 1320 nM | [3] 414 nM | [4] 928 nM | [5] 117 nM | [6] 4650 nM | [7] 1170 nM | [8] 16500 nM
